Reference: the supplement of paper PMC6555819

Test system: FXR:RXRa (NR concentration 270 nM, RXRa partner concentration 90 nM)
Test: PBM binding z-score (relative to random genomic background probes); higher = stronger binding; sequences stand for … in GC…GCGATTGACAGCGTAGAATGAAGG
How it was run: (§1)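 Probes were double-stranded and carried 34-nt variable regions with direct-repeat seeds, single-nucleotide variants, half-site ablations and random human genomic background sequences, printed on custom Agilent 4×180K protein-binding microarrays. Arrays were incubated 1 h with ligand-free nuclear receptor dimers in PBS pH 7.4, 2% milk, 0.02% Triton X-100, 1 mM DTT, 0.2 mg/mL BSA and 0.4 mg/ml salmon testes DNA. Antibodies against each partner (one per run) detected binding, and scanned fluorescence was regression-normalized. Binding z-scores use the random background probes as reference.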

Point of comparison: CCGAGTAGGTCACGAGGGGGCATTCAGTGCGAAT, PBM binding z-score 6.09. Against it:
- CTATGTAGGTTAAGGGGGTTATTCAGTTTGAAAG — lower, 2.37
- TCGAGTAGGTTACGGAGGCATTCAGGGATGAAGA — lower, 0.282
- CTATGTAGGTTAAGCGGGTCATTCAGTTTGAAAG — lower, 2.56
- CGATGTAGGTTAAGGGGGTCATTCAGTTTGAAAG — lower, 5.57
- CTATGTAGGTTAAGGGGGCCATTCAGTTTGAAAG — lower, 1.41
- CTATGCAGGTTAAGGGGGTCATTCAGTTTGAAAG — lower, 5.02
- TCGAGTAGGTTACTGGGGCATTCAGGGATGAAGA — lower, 0.441
- CCGACTAGGTTACGAGGGGGCATTCAGTGCGAAT — lower, 2.03
- CCGAGTAGGTTACGAGGGGGCATTCGGTGCGAAT — lower, 1.7
- TCGAGTAGGTTACGGGGGCATTCAGGGATGAAGA — lower, 2.79
- TCGAGTAGGTTACGGGGGCATTAAGGGATGAAGA — lower, 2.01
- CAATGTAGGTTAAGGGGGTCATTCAGTTTGAAAG — lower, 3.39
- CTATGTAGGTTAATGGGGTCATTCAGTTTGAAAG — lower, 5.79
- CCGAGTAGGTTACGAGGCGGCATTCAGTGCGAAT — lower, -0.0338
- CCGAGTAGGTTACGAGGGCGCATTCAGTGCGAAT — lower, 0.0416
- CTATGTAGGTGAAGGGGGTCATTCAGTTTGAAAG — lower, 4.41
- TCTAGTAGGTTACGGGGGCATTCAGGGATGAAGA — lower, 3.33
- CCGAGTAAGTTACGAGGGGGCATTCAGTGCGAAT — lower, 0.776
- CTATGTAGGGTAAGGGGGTCATTCAGTTTGAAAG — lower, 5.03
- CTATGTAGGTTAAAGGGGTCATTCAGTTTGAAAG — higher, 6.38
- CTCTGTAGGTTAAGGGGGTCATTCAGTTTGAAAG — lower, 5.36
- TCGAGTAGGTTACGGGGGCATTGAGGGATGAAGA — lower, 2.37
- CCGAGTAGGTAACGAGGGGGCATTCAGTGCGAAT — lower, 1.91
- CTATTTAGGTTAAGGGGGTCATTCAGTTTGAAAG — lower, 4.85
- CTATGTAGGTTCAGGGGGTCATTCAGTTTGAAAG — lower, 5.43
- TCGAGTAGGTTACGGGCGCATTCAGGGATGAAGA — lower, 0.124
- CTATGTACGTTAAGGGGGTCATTCAGTTTGAAAG — lower, 4.34
- CCGAGTAGGTTCCGAGGGGGCATTCAGTGCGAAT — lower, 0.618
- CTATGTAGGTTAAGGGGGTCATTTAGTTTGAAAG — lower, 5.01
- CCGATTAGGTTACGAGGGGGCATTCAGTGCGAAT — lower, 2.54
- CTATGTAGGTTAACGGGGTCATTCAGTTTGAAAG — lower, 5.18
- TCGAGTAGGTTACGGGGGCATCCAGGGATGAAGA — lower, 2.12
- CCGAGTAGGTTATGAGGGGGCATTCAGTGCGAAT — lower, 3.13
- TCGAGTAGGTTACGCGGGCATTCAGGGATGAAGA — lower, 0.576
- CCGCGTAGGTTACGAGGGGGCATTCAGTGCGAAT — lower, 2.11
- CTATGTAGGTTAAGGGGTTCATTCAGTTTGAAAG — lower, 2.03
- CCGAGTAGGTTACGATGGGGCATTCAGTGCGAAT — lower, 0.181
- TCGAGTAGGTTACGGGGTCATTCAGGGATGAAGA — higher, 6.23

Test system: LXRa:RXRa (NR concentration 270 nM, RXRa partner concentration 90 nM)
Test: as above
How it was run: as §1

Point of comparison: CTATGTAGGTTAAAGGGGTCATTCAGTTTGAAAG, PBM binding z-score 5.21. Against it:
- CTATGTAGGTTAAGGGGGTTATTCAGTTTGAAAG — lower, 2.74
- TCGAGTAGGTTACGGAGGCATTCAGGGATGAAGA — lower, 0.497
- CTATGTAGGTTAAGCGGGTCATTCAGTTTGAAAG — lower, 2.59
- CGATGTAGGTTAAGGGGGTCATTCAGTTTGAAAG — lower, 4.7
- CTATGTAGGTTAAGGGGGCCATTCAGTTTGAAAG — lower, 1.83
- CTATGCAGGTTAAGGGGGTCATTCAGTTTGAAAG — lower, 5.01
- TCGAGTAGGTTACTGGGGCATTCAGGGATGAAGA — lower, 0.372
- CCGACTAGGTTACGAGGGGGCATTCAGTGCGAAT — higher, 6.99
- CCGAGTAGGTTACGAGGGGGCATTCGGTGCGAAT — higher, 7.08
- TCGAGTAGGTTACGGGGGCATTCAGGGATGAAGA — lower, 2.81
- TCGAGTAGGTTACGGGGGCATTAAGGGATGAAGA — lower, 2.81
- CAATGTAGGTTAAGGGGGTCATTCAGTTTGAAAG — higher, 5.38
- CTATGTAGGTTAATGGGGTCATTCAGTTTGAAAG — higher, 5.31
- CCGAGTAGGTTACGAGGCGGCATTCAGTGCGAAT — lower, 0.596
- CCGAGTAGGTTACGAGGGCGCATTCAGTGCGAAT — lower, 1.77
- CTATGTAGGTGAAGGGGGTCATTCAGTTTGAAAG — lower, 4.45
- TCTAGTAGGTTACGGGGGCATTCAGGGATGAAGA — lower, 3.71
- CCGAGTAAGTTACGAGGGGGCATTCAGTGCGAAT — lower, 3.84
- CTATGTAGGGTAAGGGGGTCATTCAGTTTGAAAG — lower, 4.71
- CTCTGTAGGTTAAGGGGGTCATTCAGTTTGAAAG — lower, 5.1
- TCGAGTAGGTTACGGGGGCATTGAGGGATGAAGA — lower, 2.69
- CCGAGTAGGTAACGAGGGGGCATTCAGTGCGAAT — higher, 5.77
- CTATTTAGGTTAAGGGGGTCATTCAGTTTGAAAG — lower, 4.88
- CTATGTAGGTTCAGGGGGTCATTCAGTTTGAAAG — higher, 5.56
- TCGAGTAGGTTACGGGCGCATTCAGGGATGAAGA — lower, 0.321
- CTATGTACGTTAAGGGGGTCATTCAGTTTGAAAG — lower, 4.93
- CCGAGTAGGTTCCGAGGGGGCATTCAGTGCGAAT — lower, 1.8
- CTATGTAGGTTAAGGGGGTCATTTAGTTTGAAAG — lower, 4.94
- CCGATTAGGTTACGAGGGGGCATTCAGTGCGAAT — higher, 7.34
- CTATGTAGGTTAACGGGGTCATTCAGTTTGAAAG — higher, 5.6
- TCGAGTAGGTTACGGGGGCATCCAGGGATGAAGA — lower, 2.55
- CCGAGTAGGTTATGAGGGGGCATTCAGTGCGAAT — higher, 6.86
- CCGAGTAGGTCACGAGGGGGCATTCAGTGCGAAT — higher, 6.71
- TCGAGTAGGTTACGCGGGCATTCAGGGATGAAGA — lower, 0.477
- CCGCGTAGGTTACGAGGGGGCATTCAGTGCGAAT — higher, 7.21
- CTATGTAGGTTAAGGGGTTCATTCAGTTTGAAAG — lower, 3.21
- CCGAGTAGGTTACGATGGGGCATTCAGTGCGAAT — higher, 6.63
- TCGAGTAGGTTACGGGGTCATTCAGGGATGAAGA — higher, 5.46
